Assays:
Assay in all cases: PBM binding z-score (relative to random genomic background probes); higher = stronger binding; sequences stand for … in GC…GCGATTGACAGCGTAGAATGAAGG
[1] = tested on: RARb homodimer (NR concentration 270 nM)
Outline: (§1)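 Scanned fluorescence from custom Agilent 4×180K protein-binding microarrays was regression-normalized. Binding z-scores use random background probes as reference. Ligand-free nuclear receptor dimers were incubated on the arrays for 1 h and detected with antibodies against each partner (one per run).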

[2] = tested on: RARg:RXRa (NR concentration 270 nM, RXRa partner concentration 90 nM)
Outline: as §1

[3] = tested on: RARg homodimer (NR concentration 270 nM)
Outline: as §1

[4] = tested on: RXRa DBDmut IVT, anti-RXR (DBD mutation: RXRa K156A/R161A, NR concentration 90 nM)
Outline: as §1

[5] = tested on: RXRa homodimer (NR concentration 180 nM)
Outline: as §1

[6] = tested on: THRa:RXRa (NR concentration 90 nM, RXRa partner concentration 90 nM)
Outline: as §1

[7] = tested on: THRa homodimer (NR concentration 90 nM)
Outline: as §1

[8] = tested on: VDR homodimer (NR concentration 270 nM)
Outline: as §1

Row | Sequence | PBM binding z-score [1] | PBM binding z-score [2] | PBM binding z-score [3] | PBM binding z-score [4] | PBM binding z-score [5] | PBM binding z-score [6] | PBM binding z-score [7] | PBM binding z-score [8]
1 | CGTCCAAGGTCAGAGGAGGTCAGTGAAGACAGAT | 5.15 | 6.03 | 6.88 | 2.36 | 5.13 | 5.09 | 2.8 | 3.43
2 | GCTGCTAGGTCAGGTTGGTCAGCAAACGGGTACG | 2.84 | 2.72 | 3.54 | 0.377 | 1.03 | 1.92 | 0.409 | 0.182
3 | CCTCGTAGGACAACAGGAGGTCAGAGCTGCCAGA | 3.16 | 3.05 | 3 | 0.577 | 2 | 2.51 | 0.709 | 0.704
4 | AGAACGAGGGCAAAGAGTTGATAGCACGGGTGGC | 1.12 | 1.3 | 1.69 | 2.57 | 1.14 | 0.917 | -0.224 | 3.05
5 | CTACCAAGGTGAACAAGGTCGTTTATTACTATTC | 2.34 | 1.72 | 1.55 | 2.29 | 1.77 | 3.26 | 2.33 | 3
6 | TCTTGTAGATCAAAGGTTAAGGAAGCCGAAGCCT | 1.55 | 1.85 | 0.852 | 0.63 | 3.15 | 1.39 | -0.169 | -0.0198
7 | CGTCACAGTTCAACTAAGGTAACGTAAAGCACGC | 2.56 | 3.25 | 3.37 | 3.38 | 2.76 | 5.11 | 2.19 | 2.16
8 | CGAACGAGGGCATGAGTCGATAGCAAATGCCGAT | 0.648 | 0.901 | 1.41 | 1.99 | 0.869 | 0.888 | -0.267 | 0.974
9 | CCTACTGCGCCATCAGGTCATTGATATCAACGTT | 2.85 | 1.59 | 1.53 | 1.5 | 1.3 | 3.49 | 3.56 | 2.17
10 | CCTCGGAGGACAACAGGAGGTCAGAGCCGCCAGA | 3.53 | 3.51 | 3.53 | 0.0894 | 1.71 | 2.8 | 0.858 | 0.836
11 | CCGACTGGTGCAAGGTTACCATAACGCACAGCCA | 0.979 | 0.462 | 0.421 | 0.0825 | 0.899 | 1.08 | 0.473 | 0.112
12 | CGTCCAAGGTCATAGGAGGACAGTGAAGACAGAT | 4.12 | 5.65 | 6.13 | 3.71 | 5.55 | 4.99 | 2.83 | 3.3
13 | GAACCAAGGTGAATAGGTCGTTGATGAGTAGGCG | 1.78 | 2.53 | 1.25 | -0.268 | 2 | 1.77 | 0.124 | -0.00141
14 | CATTACGGGTCAAGGTTATAGCACGGGTGGTACG | 3.78 | 5.08 | 5.37 | 1.61 | 6.03 | 3.51 | 1.29 | 2.04
15 | CGTGCTAGGTCATGGTCAGCTAATCTACAGTATG | 3.2 | 3.97 | 4.74 | 1.87 | 2.75 | 3.12 | 1.2 | 0.319
16 | TCTTGTAGATCAAAGGTTAGGAAAGCCGAAGCCT | 0.876 | 0.902 | 0.458 | 0.579 | 2.08 | 0.654 | -0.709 | -0.493
17 | CTACCAAGATGAACAAGGTCGTTGATTACTATTC | 1.24 | 0.579 | 0.551 | 1.52 | 0.837 | 1.77 | 1.54 | 2.53
18 | CATTCAGGGTCAGCTAGGCCAGAGTAGGGACGGC | 3.59 | 4.64 | 5.03 | 2 | 5.08 | 3.44 | 1.31 | 1.42
19 | TCTTGAAGATCAACAGGAGGTTAAGAAAGATCGA | 0.572 | 1.45 | 0.367 | 0.56 | 1.25 | 0.975 | -0.383 | -0.404
20 | CCTAGTTGGTCAGGAGGTCGCACACCGGATATGA | 2.18 | 2.4 | 1.98 | -0.149 | 1.86 | 1.66 | 0.99 | 1.59
21 | CCTTACGGGTCAAGGATATAGCACGGGTGGTACG | 3.04 | 4.53 | 4.5 | 0.465 | 4.68 | 2.38 | 0.293 | 0.886
22 | CCTACTGGGGCAAAAAGGTCATTGATGCCGATAA | 4.23 | 4.99 | 4.5 | 0.866 | 4.63 | 2.9 | 0.176 | 3.13
23 | CCTAGCAGGCCAGAGTCACTCAAGCATTTCGCTT | -0.596 | -0.447 | -0.706 | -0.204 | -0.442 | -0.569 | -0.769 | -0.726
24 | TCGAGTAGGTTAGTCGGGGCAGTCAGCCAACATA | 0.699 | -0.199 | 0.0307 | 0.125 | -0.226 | 0.854 | -0.302 | -0.321
25 | TCTATTTGGTCAAAGGTCACACACTCGAAATGCG | 5.34 | 7.07 | 6.16 | 2.49 | 7.9 | 4.24 | 2.77 | 2.96
26 | CTACCAAAGTGAACAAGGTCGTTGATTACTATTC | 1.32 | 0.65 | 0.529 | 1.69 | 0.996 | 1.94 | 1.24 | 2.22
27 | TTACCAAGGTGAGCTGAGGTCGTTAATCCAACTC | 1.49 | 0.963 | 0.731 | -0.172 | 1.12 | 4.42 | 1.8 | 1.33
28 | TCATATAGGTAAACAGGTGAAAGACCGTAAGTTA | 0.437 | 0.712 | 0.452 | 1.32 | 1.17 | 0.539 | 0.114 | 0.225

Source: the supplement of paper PMC6555819
